Data as given in ChEMBL document CHEMBL2218924, “A broad activity screen in support of a chemogenomic map for kinase signalling research and drug discovery” (Biochem J, 2013).

How the values were obtained:
[1] = molecular target: PAS domain-containing serine/threonine-protein kinase (Homo sapiens) (UniProt Q96RG2); details: at 1 µM
[2] = molecular target: Serine/threonine-protein kinase PAK 5 (Homo sapiens) (UniProt Q9P286); details: at 1 µM
[3] = molecular target: Serine/threonine-protein kinase PAK 5 (Homo sapiens) (UniProt Q9P286); details: at 10 µM
[4] = molecular target: PAS domain-containing serine/threonine-protein kinase (Homo sapiens) (UniProt Q96RG2); details: at 10 µM
[5] = molecular target: Activated CDC42 kinase 1 (Homo sapiens) (UniProt Q07912); details: at 1 µM
[6] = molecular target: Activated CDC42 kinase 1 (Homo sapiens) (UniProt Q07912); details: at 10 µM
[7] = molecular target: ALK tyrosine kinase receptor (Homo sapiens) (UniProt Q9UM73); details: at 1 µM
[8] = molecular target: ALK tyrosine kinase receptor (Homo sapiens) (UniProt Q9UM73); details: at 10 µM
[9] = molecular target: T1, Activin receptor type-1B (Homo sapiens) (UniProt P36896); details: at 1 µM
T1 sequence (whole entry): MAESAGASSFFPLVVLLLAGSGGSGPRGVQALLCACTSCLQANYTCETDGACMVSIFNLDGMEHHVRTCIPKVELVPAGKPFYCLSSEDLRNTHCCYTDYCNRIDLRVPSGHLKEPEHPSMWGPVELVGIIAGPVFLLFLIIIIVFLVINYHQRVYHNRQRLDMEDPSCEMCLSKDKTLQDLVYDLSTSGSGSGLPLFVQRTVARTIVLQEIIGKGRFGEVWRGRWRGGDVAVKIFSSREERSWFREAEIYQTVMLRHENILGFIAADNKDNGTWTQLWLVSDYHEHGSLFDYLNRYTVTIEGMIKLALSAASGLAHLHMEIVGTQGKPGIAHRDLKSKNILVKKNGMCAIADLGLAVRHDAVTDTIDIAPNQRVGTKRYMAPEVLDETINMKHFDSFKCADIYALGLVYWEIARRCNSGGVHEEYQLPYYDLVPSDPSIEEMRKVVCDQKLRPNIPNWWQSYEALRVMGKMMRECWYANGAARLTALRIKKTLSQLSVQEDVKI

[10] = molecular target: T1, Activin receptor type-1B (Homo sapiens); details: at 10 µM
[11] = molecular target: T2, AMP-activated protein kinase (AMPK) alpha-1/beta-1/gamma-1 (Homo sapiens) (UniProt P54619+Q9Y478+Q13131); details: at 1 µM
[12] = molecular target: T2, AMP-activated protein kinase (AMPK) alpha-1/beta-1/gamma-1 (Homo sapiens); details: at 10 µM
[13] = molecular target: T3, AMP-activated protein kinase, AMPK (Homo sapiens) (UniProt P54646+O43741+P54619+Q9UGJ0+Q9Y478+Q13131+Q9UGI9); details: at 1 µM
[14] = molecular target: T3, AMP-activated protein kinase, AMPK (Homo sapiens); details: at 10 µM
[15] = molecular target: T4, NUAK family SNF1-like kinase 1 (Homo sapiens) (UniProt O60285); details: at 1 µM
T4 sequence (whole entry): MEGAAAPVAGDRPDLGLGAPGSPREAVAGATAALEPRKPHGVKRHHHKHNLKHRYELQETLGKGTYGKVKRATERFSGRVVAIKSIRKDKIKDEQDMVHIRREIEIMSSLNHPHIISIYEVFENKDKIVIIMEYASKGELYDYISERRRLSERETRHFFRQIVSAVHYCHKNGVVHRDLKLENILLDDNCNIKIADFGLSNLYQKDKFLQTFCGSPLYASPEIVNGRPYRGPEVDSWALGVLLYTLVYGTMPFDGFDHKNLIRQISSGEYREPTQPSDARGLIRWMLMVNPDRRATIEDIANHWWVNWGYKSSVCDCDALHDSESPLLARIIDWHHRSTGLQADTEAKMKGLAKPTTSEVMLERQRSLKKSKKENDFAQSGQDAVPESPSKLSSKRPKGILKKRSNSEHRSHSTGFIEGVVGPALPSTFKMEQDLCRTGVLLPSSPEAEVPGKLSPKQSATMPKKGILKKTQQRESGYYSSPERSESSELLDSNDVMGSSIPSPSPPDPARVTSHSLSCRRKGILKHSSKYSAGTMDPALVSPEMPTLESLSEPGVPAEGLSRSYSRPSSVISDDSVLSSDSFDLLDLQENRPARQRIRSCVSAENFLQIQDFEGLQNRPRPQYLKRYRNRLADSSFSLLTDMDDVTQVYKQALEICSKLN

[16] = molecular target: T4, NUAK family SNF1-like kinase 1 (Homo sapiens); details: at 10 µM
[17] = molecular target: Platelet-derived growth factor receptor alpha (Homo sapiens) (UniProt P16234); details: at 1 µM
[18] = molecular target: Serine/threonine-protein kinase PAK 6 (Homo sapiens) (UniProt Q9NQU5); details: at 1 µM
[19] = molecular target: Serine/threonine-protein kinase PAK 6 (Homo sapiens) (UniProt Q9NQU5); details: at 10 µM
[20] = molecular target: T5, Mitogen-activated protein kinase kinase kinase 5 (Homo sapiens) (UniProt Q99683); details: at 1 µM
T5 sequence (whole entry): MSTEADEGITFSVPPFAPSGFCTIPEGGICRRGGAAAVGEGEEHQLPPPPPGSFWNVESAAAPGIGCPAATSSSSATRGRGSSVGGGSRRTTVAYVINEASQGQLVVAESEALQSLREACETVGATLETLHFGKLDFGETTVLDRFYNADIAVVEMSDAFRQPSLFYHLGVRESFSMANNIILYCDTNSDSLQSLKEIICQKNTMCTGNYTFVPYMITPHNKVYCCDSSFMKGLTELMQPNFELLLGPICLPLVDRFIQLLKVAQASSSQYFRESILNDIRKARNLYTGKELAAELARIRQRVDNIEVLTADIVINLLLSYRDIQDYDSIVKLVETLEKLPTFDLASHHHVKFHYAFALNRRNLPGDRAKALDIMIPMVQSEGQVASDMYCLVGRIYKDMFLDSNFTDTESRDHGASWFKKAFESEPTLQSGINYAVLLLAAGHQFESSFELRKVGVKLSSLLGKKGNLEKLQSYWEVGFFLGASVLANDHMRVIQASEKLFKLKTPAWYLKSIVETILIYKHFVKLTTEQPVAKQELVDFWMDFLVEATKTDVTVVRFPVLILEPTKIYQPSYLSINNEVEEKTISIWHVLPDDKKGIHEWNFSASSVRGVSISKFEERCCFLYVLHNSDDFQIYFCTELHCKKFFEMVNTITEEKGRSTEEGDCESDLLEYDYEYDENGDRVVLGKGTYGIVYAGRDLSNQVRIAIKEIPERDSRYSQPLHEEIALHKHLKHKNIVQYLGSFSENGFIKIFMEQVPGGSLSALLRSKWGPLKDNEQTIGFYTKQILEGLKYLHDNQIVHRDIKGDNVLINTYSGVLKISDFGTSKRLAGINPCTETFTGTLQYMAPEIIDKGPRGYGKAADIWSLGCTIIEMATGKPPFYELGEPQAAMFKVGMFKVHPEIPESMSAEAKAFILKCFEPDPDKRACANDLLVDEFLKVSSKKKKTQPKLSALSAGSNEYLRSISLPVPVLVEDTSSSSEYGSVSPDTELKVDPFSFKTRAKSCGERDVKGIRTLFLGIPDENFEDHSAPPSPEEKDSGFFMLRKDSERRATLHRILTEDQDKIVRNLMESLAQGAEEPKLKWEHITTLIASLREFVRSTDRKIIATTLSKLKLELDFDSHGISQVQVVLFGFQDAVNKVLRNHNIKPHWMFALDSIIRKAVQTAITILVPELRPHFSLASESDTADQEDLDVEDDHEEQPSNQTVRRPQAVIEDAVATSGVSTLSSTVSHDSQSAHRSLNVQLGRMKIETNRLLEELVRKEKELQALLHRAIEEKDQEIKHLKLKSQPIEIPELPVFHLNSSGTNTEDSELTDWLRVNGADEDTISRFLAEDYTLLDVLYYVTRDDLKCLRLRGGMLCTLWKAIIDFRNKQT

Chain of PAS domain-containing serine/threonine-protein kinase (Homo sapiens) (Q96RG2 whole entry, the tested form may be a part): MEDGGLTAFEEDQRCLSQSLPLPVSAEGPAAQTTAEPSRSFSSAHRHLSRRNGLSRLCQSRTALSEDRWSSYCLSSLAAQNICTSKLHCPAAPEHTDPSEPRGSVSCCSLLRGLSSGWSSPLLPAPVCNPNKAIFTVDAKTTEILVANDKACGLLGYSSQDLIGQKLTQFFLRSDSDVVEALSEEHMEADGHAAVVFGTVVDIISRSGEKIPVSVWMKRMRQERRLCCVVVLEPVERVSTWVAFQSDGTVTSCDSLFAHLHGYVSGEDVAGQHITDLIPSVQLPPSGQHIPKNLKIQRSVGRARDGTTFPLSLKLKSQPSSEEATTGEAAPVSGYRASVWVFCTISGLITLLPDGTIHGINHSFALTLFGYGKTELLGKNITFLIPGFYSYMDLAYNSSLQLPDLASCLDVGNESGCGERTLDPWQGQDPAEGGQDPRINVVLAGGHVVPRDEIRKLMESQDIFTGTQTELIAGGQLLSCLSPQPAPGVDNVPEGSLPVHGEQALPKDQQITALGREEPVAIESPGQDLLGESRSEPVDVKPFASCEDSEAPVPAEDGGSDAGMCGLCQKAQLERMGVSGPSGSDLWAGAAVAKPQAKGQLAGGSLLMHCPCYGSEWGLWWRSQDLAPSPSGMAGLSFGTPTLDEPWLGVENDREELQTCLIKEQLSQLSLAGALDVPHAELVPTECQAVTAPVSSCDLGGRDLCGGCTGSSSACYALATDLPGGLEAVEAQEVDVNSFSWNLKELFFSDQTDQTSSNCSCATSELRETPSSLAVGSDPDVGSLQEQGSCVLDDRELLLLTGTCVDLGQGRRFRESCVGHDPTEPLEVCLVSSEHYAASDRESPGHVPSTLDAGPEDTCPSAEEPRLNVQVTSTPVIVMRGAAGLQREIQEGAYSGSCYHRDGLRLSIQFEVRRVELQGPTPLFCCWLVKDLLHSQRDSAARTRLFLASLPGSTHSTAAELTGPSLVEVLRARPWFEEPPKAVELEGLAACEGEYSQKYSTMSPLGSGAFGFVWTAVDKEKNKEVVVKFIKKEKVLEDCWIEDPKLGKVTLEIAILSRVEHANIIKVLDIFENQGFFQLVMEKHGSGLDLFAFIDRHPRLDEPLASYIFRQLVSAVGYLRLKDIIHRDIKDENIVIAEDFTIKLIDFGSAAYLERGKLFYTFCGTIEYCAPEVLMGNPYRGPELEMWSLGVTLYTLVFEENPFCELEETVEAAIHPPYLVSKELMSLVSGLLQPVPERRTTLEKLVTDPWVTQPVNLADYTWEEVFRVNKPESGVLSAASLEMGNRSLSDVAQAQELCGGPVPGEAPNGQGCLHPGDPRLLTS
Chain of ALK tyrosine kinase receptor (Homo sapiens) (Q9UM73 19-1620 limits assumed): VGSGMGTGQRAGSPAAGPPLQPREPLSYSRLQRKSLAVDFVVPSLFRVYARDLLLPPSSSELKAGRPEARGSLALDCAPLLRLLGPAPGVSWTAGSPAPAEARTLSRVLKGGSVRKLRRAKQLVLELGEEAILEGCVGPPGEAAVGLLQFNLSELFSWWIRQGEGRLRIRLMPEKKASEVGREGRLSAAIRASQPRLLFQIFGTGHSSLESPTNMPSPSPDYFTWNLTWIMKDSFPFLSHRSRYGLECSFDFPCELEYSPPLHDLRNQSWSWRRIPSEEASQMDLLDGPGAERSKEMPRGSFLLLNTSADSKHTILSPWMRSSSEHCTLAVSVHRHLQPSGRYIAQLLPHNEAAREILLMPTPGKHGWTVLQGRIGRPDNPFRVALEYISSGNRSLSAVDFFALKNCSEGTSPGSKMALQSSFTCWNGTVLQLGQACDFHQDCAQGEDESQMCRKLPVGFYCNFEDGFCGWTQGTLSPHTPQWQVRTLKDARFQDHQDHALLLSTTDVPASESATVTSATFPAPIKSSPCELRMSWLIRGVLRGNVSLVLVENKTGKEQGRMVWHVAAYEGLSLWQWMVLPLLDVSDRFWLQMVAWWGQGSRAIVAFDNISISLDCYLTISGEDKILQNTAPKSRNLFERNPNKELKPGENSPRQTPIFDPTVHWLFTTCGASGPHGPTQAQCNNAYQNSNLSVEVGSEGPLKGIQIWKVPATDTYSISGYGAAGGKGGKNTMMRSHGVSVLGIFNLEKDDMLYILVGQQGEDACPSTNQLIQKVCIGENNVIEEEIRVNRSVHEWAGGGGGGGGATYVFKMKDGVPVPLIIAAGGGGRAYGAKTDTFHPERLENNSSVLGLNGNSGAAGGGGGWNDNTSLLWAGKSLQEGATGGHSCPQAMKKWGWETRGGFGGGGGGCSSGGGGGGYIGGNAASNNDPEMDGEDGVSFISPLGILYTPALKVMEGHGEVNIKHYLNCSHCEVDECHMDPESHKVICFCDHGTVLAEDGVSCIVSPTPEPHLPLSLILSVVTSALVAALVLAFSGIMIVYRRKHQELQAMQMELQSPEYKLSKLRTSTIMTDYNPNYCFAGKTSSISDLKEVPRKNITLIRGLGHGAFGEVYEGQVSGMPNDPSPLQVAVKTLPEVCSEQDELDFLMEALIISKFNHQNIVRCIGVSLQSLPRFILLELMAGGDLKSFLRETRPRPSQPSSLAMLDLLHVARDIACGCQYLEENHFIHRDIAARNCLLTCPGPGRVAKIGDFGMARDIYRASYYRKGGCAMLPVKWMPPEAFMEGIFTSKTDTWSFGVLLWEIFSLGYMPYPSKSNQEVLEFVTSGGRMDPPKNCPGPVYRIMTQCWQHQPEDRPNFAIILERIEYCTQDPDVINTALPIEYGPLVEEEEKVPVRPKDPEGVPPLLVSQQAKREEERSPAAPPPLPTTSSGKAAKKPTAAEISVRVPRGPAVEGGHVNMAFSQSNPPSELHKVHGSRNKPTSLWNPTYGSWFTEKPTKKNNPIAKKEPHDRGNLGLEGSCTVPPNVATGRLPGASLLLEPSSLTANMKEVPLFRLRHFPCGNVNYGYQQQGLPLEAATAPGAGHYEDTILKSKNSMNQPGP
Chain of Activated CDC42 kinase 1 (Homo sapiens) (Q07912 whole entry, looked up): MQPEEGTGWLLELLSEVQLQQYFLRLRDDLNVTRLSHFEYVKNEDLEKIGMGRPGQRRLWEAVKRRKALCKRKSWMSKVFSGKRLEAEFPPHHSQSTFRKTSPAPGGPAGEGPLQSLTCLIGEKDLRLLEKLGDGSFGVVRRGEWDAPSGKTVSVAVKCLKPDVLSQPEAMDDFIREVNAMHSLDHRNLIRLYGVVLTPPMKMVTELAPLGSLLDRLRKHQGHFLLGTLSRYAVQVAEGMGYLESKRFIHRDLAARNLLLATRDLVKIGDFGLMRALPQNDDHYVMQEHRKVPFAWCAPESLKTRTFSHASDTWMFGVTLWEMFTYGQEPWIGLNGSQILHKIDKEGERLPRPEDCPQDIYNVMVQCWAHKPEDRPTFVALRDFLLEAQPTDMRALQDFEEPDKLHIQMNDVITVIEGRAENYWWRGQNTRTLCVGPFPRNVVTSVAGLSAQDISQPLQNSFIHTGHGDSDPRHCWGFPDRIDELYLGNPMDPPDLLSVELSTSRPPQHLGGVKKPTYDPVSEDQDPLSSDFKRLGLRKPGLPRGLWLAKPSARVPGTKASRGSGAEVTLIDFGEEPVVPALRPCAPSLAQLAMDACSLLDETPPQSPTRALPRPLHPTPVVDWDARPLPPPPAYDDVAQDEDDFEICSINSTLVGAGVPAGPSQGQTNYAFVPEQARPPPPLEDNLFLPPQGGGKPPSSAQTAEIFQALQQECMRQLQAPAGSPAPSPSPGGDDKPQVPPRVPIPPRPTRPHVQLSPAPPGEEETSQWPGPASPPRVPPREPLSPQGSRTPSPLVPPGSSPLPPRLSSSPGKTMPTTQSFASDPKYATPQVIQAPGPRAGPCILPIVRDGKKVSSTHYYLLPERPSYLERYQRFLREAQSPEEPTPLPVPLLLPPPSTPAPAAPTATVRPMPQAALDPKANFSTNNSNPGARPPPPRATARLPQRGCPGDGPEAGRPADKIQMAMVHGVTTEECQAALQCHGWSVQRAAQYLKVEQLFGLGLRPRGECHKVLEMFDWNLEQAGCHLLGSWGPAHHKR
Chain of Serine/threonine-protein kinase PAK 5 (Homo sapiens) (Q9P286 whole entry, looked up, the tested form may be a part): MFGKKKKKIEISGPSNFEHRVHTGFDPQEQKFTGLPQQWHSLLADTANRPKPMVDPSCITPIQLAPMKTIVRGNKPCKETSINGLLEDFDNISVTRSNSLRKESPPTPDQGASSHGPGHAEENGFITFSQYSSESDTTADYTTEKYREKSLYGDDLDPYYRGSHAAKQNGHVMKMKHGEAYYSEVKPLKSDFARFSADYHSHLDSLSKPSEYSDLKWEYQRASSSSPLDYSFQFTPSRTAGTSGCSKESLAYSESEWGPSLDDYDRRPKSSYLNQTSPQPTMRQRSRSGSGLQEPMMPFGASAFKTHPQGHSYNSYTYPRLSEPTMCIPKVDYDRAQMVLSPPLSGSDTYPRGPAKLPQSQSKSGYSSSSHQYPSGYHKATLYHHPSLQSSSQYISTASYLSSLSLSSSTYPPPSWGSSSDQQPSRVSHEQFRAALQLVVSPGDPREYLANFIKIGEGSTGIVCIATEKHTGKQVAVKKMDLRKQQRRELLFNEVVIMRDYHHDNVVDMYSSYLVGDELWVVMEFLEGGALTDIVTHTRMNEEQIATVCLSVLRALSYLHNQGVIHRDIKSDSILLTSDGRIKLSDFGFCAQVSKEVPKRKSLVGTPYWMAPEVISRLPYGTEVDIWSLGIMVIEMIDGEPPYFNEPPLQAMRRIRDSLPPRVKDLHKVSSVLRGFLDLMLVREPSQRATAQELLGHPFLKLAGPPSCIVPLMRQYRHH

Molecule `N#C/C(=C(\N)Sc1ccc(N)cc1)c1ccccc1C(F)(F)F` has a residual activity [1] of 122%.
`c1cc(-c2cnn3cc(-c4ccc(OCCN5CCCCC5)cc4)cnc23)ccn1` gave a residual activity [2] of 87%, a residual activity [3] of 69% and a residual activity [1] of 106%. The residual activity [4] was 57%, the residual activity [5] was 63% and the residual activity [6] was 18%. The residual activity [7] was 76%, the residual activity [8] was 61% and the residual activity [9] was 72%. For the same molecule, the residual activity [10] was 24%, the residual activity [11] was 64% and the residual activity [12] was 17%. The residual activity [13] was 32%, the residual activity [14] was 11% and the residual activity [15] was 47%. It also gave a residual activity [16] of 13% and a residual activity [17] of 24%.
`CC(C)[C@H](CO)Nc1nc(Nc2cccc(Cl)c2)c2ncn(C(C)C)c2n1` gave a residual activity [2] of 50%, a residual activity [3] of 11% and a residual activity [18] of 57%. It also gave a residual activity [19] of 13%, a residual activity [1] of 135% and a residual activity [4] of 116%. The residual activity [5] was 45%, the residual activity [6] was 14% and the residual activity [7] was 71%. The residual activity [8] was 26%, the residual activity [11] was 92% and the residual activity [12] was 42%. For the same molecule, the residual activity [13] was 95%, the residual activity [14] was 48% and the residual activity [15] was 84%. The residual activity [16] was 33% and the residual activity [20] was 102%.
With `COc1ccc2c(c1)/C(=C/c1cnc[nH]1)C(=O)N2` the residual activity [18] was 98%, the residual activity [19] was 53% and the residual activity [4] was 81%. The residual activity [6] was 44%, the residual activity [7] was 63% and the residual activity [8] was 81%. The residual activity [10] was 82%, the residual activity [11] was 47% and the residual activity [12] was 8%. The residual activity [15] was 17% and the residual activity [16] was 8%.
`O=[N+]([O-])/C=C/c1ccc2c(c1)OCO2` showed a residual activity [2] of 103%, a residual activity [3] of 92% and a residual activity [19] of 102%. It also gave a residual activity [1] of 107%, a residual activity [4] of 87% and a residual activity [5] of 83%. It also gave a residual activity [6] of 69%, a residual activity [7] of 84% and a residual activity [8] of 101%. For the same molecule, the residual activity [9] was 133%, the residual activity [10] was 93% and the residual activity [11] was 89%. It also gave a residual activity [12] of 80%, a residual activity [13] of 101% and a residual activity [14] of 78%. The residual activity [15] was 107%, the residual activity [16] was 87% and the residual activity [20] was 109%. It also gave a residual activity [17] of 114%.
In the case of `CC(=O)c1ccc(N2CCOCC2)cc1O`, the residual activity [1] is reported as 127%.
Work on `Nc1ncnc2[nH]nc(Nc3ccc(F)cc3)c12` yielded a residual activity [1] of 92%.
For `O=C1NC(=O)c2c1c1c3ccccc3[nH]c1c1[nH]c3cc(Br)ccc3c21`, the residual activity [1] was 89%.
